52 compounds from PubChem BioAssay AID485297 (National Center for Advancing Translational Sciences (NCATS), 2010) can be followed below.

Among all 320,000 compounds or so, about 9,100 (2.8%) were called active. Roughly 3% stayed inconclusive and do not appear here. The entries come from a sample that favours actives as a whole. A number with no mark means an inactive call. Calls follow the shape of the dose curve; as a rule, active = well fitted activation curve with a large enough effect; inconclusive = small, poorly fitted or top-dose-only effect; inactive = no such curve, though single readings can be large or run the other way.
Potency is read from the fitted curve at half-maximal effect.

A short description of the test: qHTS Assay for Rab9 Promoter Activators. Also: nearly all actives have a fitted effect of over 60% in size. As to activation, negative = inhibition: % of control where 0% means no effect. The conditions noted are these: Huh7 Rab9 promoter-luciferase reporter, luminescence, 24 h; series mostly up to 9.22 µM; activation, negative = inhibition: at the top concentration. The method, boiled down:
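Luminescence from Amplite-detected luciferase (10 minutes, ambient) reports Rab9 promoter activation. Before that, stable Rab9-luciferase Huh7 cells (1500/well, reduced-serum OP-MEM I plus 10% FBS) were exposed to compound for 24 hours at 37C.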
A general note: In qHTS, concentration-response curves come from the screen itself.
`O=C(CN1C2=NCCN2c2ccccc21)c1cccs1`: the “activation, negative = inhibition” value was -0.857%.
For `CC(c1ccccn1)N(C)C(=O)c1ccc2nc(Cc3cccc(Cl)c3)oc2c1` (configuration not stated), the Potency was 3.98 µM (active).
For `Cc1ccc(NC(=O)C(c2ccccc2)N2CCN(C(=O)c3ccco3)CC2)cc1` (configuration not stated), the “activation, negative = inhibition” value was -8.49%.
Still for that read-out and setting: under `Cc1ccc(C(=O)N/C(=C/c2cccs2)C(=O)NCC2CCCO2)cc1` (configuration not stated) stands -0.356%; under `COc1ccc([C@H]2CC(=O)C=C(c3ccc(CO)cc3)C2)cc1`, 2.44%; under `CN(CC(=O)NC(=O)Nc1ccccc1F)Cc1ccccc1`, 19.2%.
As for `Cc1ccc(OCCC(=O)Nc2ccc(S(=O)(=O)Nc3nccs3)cc2)cc1`, the “activation, negative = inhibition” value is -11.6%.
For `Cc1ccc(C(=O)Oc2coc(CSc3nnc(NC(=O)c4cccs4)s3)cc2=O)cc1C`, the “activation, negative = inhibition” value was 2.51%.
For `COc1ccc(-c2sc3ccc(OC)cc3c2C#Cc2ccccn2)cc1`, the “activation, negative = inhibition” value is -0.366%.
Take `Cc1ccc2[nH]cc(CCCN3C(=O)c4ccccc4C3=O)c2c1`: the “activation, negative = inhibition” value is -0.334%.
For the compound `COc1ccc(C(=O)Nc2nc(-c3ccc(S(=O)(=O)N4CCOCC4)cc3)cs2)cc1`, the “activation, negative = inhibition” value is -10.1%.
On to `Cc1nc2ccc(NC(=O)C3CCCCC3)cc2s1`, for which the “activation, negative = inhibition” value was 24.9%.
On to `COc1ccccc1OCC(=O)O/N=C(\N)c1ccccn1`, for which the Potency was 3.16 µM (active).
In the case of `C=CCc1c(C)nc2cc(-c3ccccc3)[nH]n2c1=O`, the Potency is 1.41 µM (active).
`O=C(NCCc1ccc(C(F)(F)F)cc1)c1ccc2c(c1)OCO2`: the “activation, negative = inhibition” value is 0.109%.
As for `NC(=O)C1CCN(C(=O)c2ccc(F)c(S(=O)(=O)N3CCOCC3)c2)CC1`, the “activation, negative = inhibition” value is 0.968%.
Take `COc1ccc(N(CCC(=O)NCCc2ccccc2)S(=O)(=O)c2ccc(C)cc2C)cc1`: the “activation, negative = inhibition” value is 20.1%.
For `CCCCSc1nc2ccccc2[nH]1`, the Potency was 2 µM (active).
On to `CC(C)CC(=O)N/C(N)=N/c1nc2ccccc2s1`, for which the Potency is 2.82 µM (active).
As to `C=C(C)C1CC=C(C)/C(=N\NC(=O)CNc2ccccc2OC)C1` (configuration not stated), the “activation, negative = inhibition” value is 18.6%.
For the compound `Cc1ccn(CCC(=O)N2c3ccccc3CC2C)n1` (configuration not stated), the “activation, negative = inhibition” value was -0.165%.
Regarding `CCCCNC(=O)Cn1nc(C)c(S(=O)(=O)N2CCOCC2)c1C`, the “activation, negative = inhibition” value was -1.92%.
As to `Cc1nnc(NC(=O)c2ccc3nccnc3c2)s1`, the “activation, negative = inhibition” value was 25%.
With `Cn1c(-c2ccco2)nc2cc3ccccc3cc21`, the Potency is 3.98 µM (active).
For `S=c1[nH]nc(-c2cccnc2)n1/N=C/C(Cl)=C\c1ccccc1`, the Potency is 3.16 µM (active).
As to `COc1ccccc1CNC(=O)COC(=O)CNS(=O)(=O)c1ccc(NC(C)=O)cc1`, the “activation, negative = inhibition” value was -1.72%.
In the case of `O=C(Nc1cccnc1Cl)c1cc(-c2cccc(Cl)c2)on1`, the “activation, negative = inhibition” value was -1.17%.
On the same count and under the same terms, in the case of `CC(=O)Oc1ccc(-c2nc3c(C)cccc3c(=O)o2)cc1` it was 14.5%.
Regarding `CC(=O)c1cccc(NC(=O)C2COc3ccccc3O2)c1` (configuration not stated), the “activation, negative = inhibition” value was 0.233%.
Take `O=C(O)C1CCCCC1C(=O)Nc1ccc(Cl)cc1` (configuration not stated): the “activation, negative = inhibition” value is -0.294%.
Same read-out and setting: under `Cc1c(C(=O)NNC(=O)c2ccncc2)oc2ccccc12` stands 0.45%.
`Cc1ccc2cc3cc(C(=O)N4CCCCCC4)oc3nc2c1`: the Potency was 0.631 µM (active).
Regarding `CCOC(=O)c1cc2c(nc1NC(=S)Nc1ccccc1)CC(C)(CC)OC2` (configuration not stated), the “activation, negative = inhibition” value is 2.37%.
Same read-out and setting: in the case of `Cc1ccccc1N1CCN(C2CCCN(C(=O)c3cn4c(C)cccc4n3)C2)CC1` (configuration not stated) it was 0.145%.
Regarding `O=C(CN1CCN(c2ccccn2)CC1)N1CCc2ccccc21`, the “activation, negative = inhibition” value was -2.95%.
Turning to `COc1ccc(N2CCN(C(=O)/C(C#N)=C/c3ccccc3)CC2)cc1`, the “activation, negative = inhibition” value is -3.49%.
Take `C=CCn1c(=O)c(C(=O)Nc2ncccc2O)c(O)c2ccccc21`: the “activation, negative = inhibition” value was -1.04%.
With `Nc1nnc(SCC(=O)NCC(=O)Nc2ccc(F)c(F)c2F)s1`, the “activation, negative = inhibition” value is -1.9%.
Regarding `CC(=O)Nc1cccc(C(=O)OCC(=O)NCc2cc(C)c(O)c(C)c2)c1`, the “activation, negative = inhibition” value is 21.4%.
Consider `CN(C(=O)COC(=O)Cn1cnc2c1c(=O)n(C)c(=O)n2C)C1(C#N)CCCCC1`, for which the “activation, negative = inhibition” value is 2.9%.
In the case of `CCN(CC(=O)Nc1ccccc1C(=O)NC1CC1)Cc1cccs1`, the “activation, negative = inhibition” value was 3.29%.
Turning to `CC(C)CNC(=O)C(=O)Nc1ccc(N(C)C)cc1`, the Potency was 3.16 µM (active).
On to `Cc1cc(C(F)(F)F)nc(SCC(=O)Nc2nccs2)n1`, for which the “activation, negative = inhibition” value was 2.24%.
As to `Cc1nn2cc(-c3ccc(Cl)cc3)cnc2c1Br`, the Potency is 1.12 µM (active).
Still for that read-out and setting: under `Cc1c(C(=O)Nc2ccccn2)oc2ccc(Br)cc12` stands 3.55 µM (active).
Turning to `COc1ccccc1-c1nc(SC)n[nH]1`, the “activation, negative = inhibition” value was 0.474%.
Consider `CCOC(=O)c1c(NC(=S)NC(=O)/C=C/c2cccs2)sc(C)c1C`, for which the “activation, negative = inhibition” value was 2.48%.
Regarding `NC(=O)NC(CC(=O)NNC(=O)c1ccccn1)c1ccc(Cl)cc1` (configuration not stated), the “activation, negative = inhibition” value was -15.9%.
The same measure, in the same setting: in the case of `Cc1cccc(NC(=O)c2ccccc2NC(=O)C(C)(C)C)n1` it was -0.972%; in that of `CC(C)n1c(COc2ccccc2)nc2ccccc21`, -0.29%.
As for `O=C(CN1C(=O)NC2(CCCCC2)C1=O)N1CCN(C(=O)c2cccs2)CC1`, the “activation, negative = inhibition” value was 1.86%.
Turning to `COc1ccccc1S(=O)(=O)NCc1ccc(C(=O)N(C)Cc2ccc(F)cc2)cc1`, the “activation, negative = inhibition” value is 2.36%.
